# Bioassay records: PubChem, National Center for Advancing Translational Sciences (NCATS)
# Rows were chosen to be rich in hits. Some 2.4% of all compounds tested hit in one or more screens of this group.
# D2 PAM-1 = D2 dopamine receptor (human) potentiation; hit rate 0.34% among 340,000; potentiation, % at 10 µM; P14416; HEK293 T-REx D2, calcium flux, EC20 dopamine potentiation;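 active = potentiation over 3 SD above the plate norm, cut at about 30% in these data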; note: 0% is about no effect
# Target sequence (P14416 whole entry, looked up): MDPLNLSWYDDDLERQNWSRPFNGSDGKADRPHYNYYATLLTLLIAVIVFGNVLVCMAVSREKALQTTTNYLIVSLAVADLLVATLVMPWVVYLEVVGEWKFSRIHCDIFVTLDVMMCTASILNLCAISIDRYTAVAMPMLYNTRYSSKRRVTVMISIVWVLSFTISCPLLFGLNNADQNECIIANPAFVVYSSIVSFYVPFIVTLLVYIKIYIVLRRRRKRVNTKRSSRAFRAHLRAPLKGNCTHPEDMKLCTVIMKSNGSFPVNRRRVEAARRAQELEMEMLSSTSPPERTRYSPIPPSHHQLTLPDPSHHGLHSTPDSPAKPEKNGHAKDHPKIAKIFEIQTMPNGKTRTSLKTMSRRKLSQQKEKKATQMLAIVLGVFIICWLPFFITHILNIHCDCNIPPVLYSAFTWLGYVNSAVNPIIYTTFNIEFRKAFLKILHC
#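 Potentiation of an EC20 dopamine calcium response is measured in a force-coupled, tetracycline-inducible Hek293 Trex D2 line. Compound-only kinetic reads over 180 s flag agonists before dopamine addition.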
# D2 ag-1 = agonists of human D2 dopamine receptor (beta-arrestin); activation, % (test concentration not listed); DiscoveRx PathHunter D2 beta-arrestin, luminescence, 90 min; 100% = 57 uM dopamine signal; P14416; hit rate 0.084% among 360,000; in the data active = activation above about 40%; inconclusive = between about 15% and that limit
#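 DiscoveRx PathHunter D2 beta-arrestin cells (2,100/well) attached overnight, then compound-stimulated 90 min at 37 C in HBSS/10 mM HEPES/0.1% Tween-20 buffer; beta-galactosidase complementation read by luminescence after 1 h at ambient temperature. Dopamine 57 uM final (EC100) as control.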
# D2 PAM-2 = positive allosteric modulators of human D2 dopamine receptor. P14416. hit rate 0.23% among 360,000. DiscoveRx D2 beta-arrestin cells, luminescence, 90 min; 100% = 57 uM dopamine signal. potentiation, % (test concentration not listed); in the data active = potentiation above about 50%; inconclusive = mostly about 30% to 49%
#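 PathHunter beta-arrestin assay in DiscoveRx D2 cells. Compounds were added with an EC20 of dopamine (50 nM final) for 90 min at 37 deg C. Luminescence was read 1 h after detection reagent, with 57 uM dopamine as the EC100 control.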
# D2 ag-2 = D2 dopamine receptor (human) agonism; hit rate 0.53% among 340,000; HEK293 T-REx D2 cells, calcium flux agonist mode; P14416; activation, % at 2 µM;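 active = activation over 3 SD above normal in the single-dose calcium agonist read, cut at about 30% in these data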; note: 0% is about no effect
#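 Tetracycline-induced HEK293 Trex cells with D2 receptor force-coupled to calcium signaling, plated overnight at 30 C and loaded with no-wash calcium dye. Calcium flux read kinetically for 180 s after compound addition; responses flag agonists.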
# D2 antag = antagonists of human D2 dopamine receptor; AID 485344; inhibition, % at 10 µM; hit rate 2% among 340,000; HEK293 TREx D2 cells, calcium flux, dopamine EC80; P14416; in the data active = inhibition above about 30%; inactive = below that, where a call was filed; note: 0% is about no effect
#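 Antagonism is scored as inhibition of an EC80 dopamine-evoked calcium signal in a force-coupled, tetracycline-inducible HEK293 T-REx D2 line, with compound present 180 s before agonist.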
# Numbers without * were called inactive; ? = inconclusive; . = no result given.
SMILES,D2 PAM-1,D2 ag-1,D2 PAM-2,D2 ag-2,D2 antag
COc1cc(OC)c(C2=NOC(C(=O)NCc3cccnc3)C2)cc1Cl (centres undefined),2,3,54*,0,-1
Cc1c(Cl)cccc1-n1nc(C)c2c(C)cc(=O)n(CC(=O)N3CCCc4ccccc43)c21,-10,.,.,1,.
O=C(N/N=C/c1cccc(Br)c1)C1CC(=O)N(c2ccccc2)C1 (centres undefined),-17,0,-8,0,35*
Fc1ccc(Nc2c(-c3c[nH]c4ccccc34)nc3ccccn23)cc1,-3,.,.,0,.
Nc1c(-c2ccccc2)cnn1-c1cccc(Cl)c1,6,6,-2,1,-5
CCOc1ccc(CN2CCN(S(=O)(=O)c3ccc(Cl)cc3)CC2)cc1,8,.,.,0,.
CN(CC(=O)Nc1cccc(F)c1)C(=O)c1cc([N+](=O)[O-])ccc1N1CCCCC1,0,-5,-26,-1,42*
Cc1ccc(C)c(Cn2nc3c4ccccc4n(Cc4ccccc4)cc-3c2=O)c1,5,-4,-6,0,30*
CCCCOc1ccc(NC2=NC3(CCCCC3)N=C(N)N2)cc1,18,-1,-2,1,35*
CCCCN(CC)CCCNC(=O)c1ccc2c(c1)N(Cc1ccc(C)cc1)C(=O)c1ccccc1S2,-4,.,.,0,.
CCOCc1cc(=O)[nH]c(SC)n1,-13,3,-35,-1,30*
Cc1ccc(/C=C/c2onc(C)c2S(=O)(=O)N2CCC(C(=O)NCc3ccc(OC(C)C)cc3)CC2)cc1,1,.,.,0,.
CCN1CCN(CCOc2cccc(Cl)c2Cl)CC1,7,1,-5,-3,-12
CC1CC(C)(C)NC(=S)N1CC(=O)N1CCN(Cc2ccccc2)CC1 (centres undefined),0,0,-2,0,-6
CCCCN(C(=O)c1ccc(C#N)cc1)c1c(N)n(CCC)c(=O)[nH]c1=O,-3,-3,-5,-2,42*
COc1cccc2cc(C(=O)NCc3ccccc3)c(=N)oc12,-3,-6,0,-1,5
CC(C)(C)NCCOc1ccc2ccccc2c1,-21,-2,-11,3,45*
Cc1ccc(CCNC(=O)c2ccc(CSCc3ccc(C)cc3)o2)cc1,-30,.,.,1,.
O=C(Cc1cccs1)NCCCc1ccccc1,-12,3,13,0,69*
COc1cc(CN2CCN(c3cccc(C)c3C)CC2)cc(OC)c1O,-24,1,4,-1,42*
COc1ccccc1CCN1CCCC(CN(C)C(=O)c2ccoc2)C1 (centres undefined),-11,-2,-27,0,42*
CCCc1ccc(OCC(=O)Nc2sc3c(c2C(=O)OCC)CCC(C(C)(C)C)C3)cc1 (centres undefined),.,.,.,-1,.
Cn1c(=O)c2c(SCC(=O)N3CCCc4ccccc43)nc(C3CC3)nc2n(C)c1=O,25,-5,-4,1,35*
CS(=O)(=O)Nc1cccc(C2=NN(S(=O)(=O)c3ccc(F)cc3)C(c3cccs3)C2)c1 (centres undefined),-8,-4,-8,4,31*
Cc1ccc(S(=O)(=O)Nc2ccc(Cl)cc2)cc1NC(=O)c1cc2c(s1)CCCC2,7,8,72*,1,-9
SMILES,D2 PAM-1,D2 ag-1,D2 PAM-2,D2 ag-2,D2 antag
CCCN(CCC)CCCNC(=O)C(NS(=O)(=O)c1ccc2c(c1)CCC(=O)N2)c1ccccc1 (centres undefined),0,1,-9,2,45*
COC(=O)c1sccc1NC(=O)Cc1ccc(Br)cc1,-6,2,-8,-1,42*
COc1ccc(NC(=O)c2cc3ccccc3o2)c(OC)c1,-11,.,.,.,.
Cc1ccc(CN2C(=O)C(O)(CC(=O)c3ccc(C)cc3)c3ccccc32)cc1 (centres undefined),12,.,.,1,.
Cc1ccn2c(NC3CCCC3)c(-c3ccncc3)nc2c1,30*,-2,9,-1,-15
CCC(=O)Oc1ccc2c(=O)c(-c3ccc4ccccc4n3)c(CC)oc2c1C,-2,0,2,-1,-8
Cc1[nH]c2ccccc2c1C1C(c2ccccc2)=NN=C(C(C)C)N1O (centres undefined),31*,1,12,0,6
Cc1ccc(NC(=S)NC2CCN(Cc3ccccc3)CC2)cc1,-17,-2,-34,0,84*
O=C(OCCN1C(=O)c2cccc3c(N4CCOCC4)ccc(c23)C1=O)c1ccc(Cl)cc1Cl,-10,-1,-18,36*,27
CC1CCN(CCn2c(=S)[nH]c3ccccc3c2=O)CC1,-12,5,-25,0,31*
CCCN(CCC)C(=O)c1nn(C)c2c1CSc1ccc(C)cc1-2,-4,.,.,0,.
CCOc1ccccc1N1CCN(CC(O)COC2CCCc3ccccc32)CC1 (centres undefined),-34,-1,-7,6,78*
COc1cccc(CN2CC(C(=O)NCc3cccc(Cl)c3)CCC2=O)c1 (centres undefined),-9,4,0,1,-5
CN(CCOc1ccc(Cl)cc1)CC(O)c1ccccc1 (centres undefined),3,-2,-17,-1,-17
COc1ccc(Cc2nnc(NC(=O)c3c(-c4ccccc4)noc3C)s2)cc1OC,3,.,.,2,3
COC(=O)c1sc2nc3c(cc2c1N)C(=O)CC(C)(C)C3,2,-2,-28,0,16
c1ccc(-c2csc3nnc(SCc4ccc5c(c4)OCCO5)n23)cc1,43*,-3,-7,1,10
O=C(Nc1ccc(F)c(F)c1)c1ccc(=O)n(Cc2ccc(F)cc2)c1,-2,.,.,-1,.
CC(C)Oc1ccc(CNC(=O)C2CCCN(S(=O)(=O)c3ccc4c(ccn4C)c3)C2)cc1 (centres undefined),-4,.,.,0,.
CN1Cc2cccc3c2C(Cc2ccccc2S3)C1 (centres undefined),-25,-2,-34,1,48*
Cc1oc(-c2ccccc2F)nc1CS(=O)(=O)CC(=O)NCCCN1CC(C)CC(C)C1 (centres undefined),-4,-7,-31,-1,48*
CC(C)Oc1ccc(CNC(=O)c2ccc3c(c2)N(C)CCS3)cc1,-19,-1,-16,2,47*
CN(C)c1ccc(/C=C/C(=O)c2ccc(O)cc2)cc1,.,4,0,.,.
